From PubChem BioAssay AID1347072 (National Center for Advancing Translational Sciences (NCATS), 2019)
Hit rate of the full screen: of about 44,000 compounds, fewer than 10 were called active. Not shown: some 2% with an inconclusive outcome. The call rests on the fitted dose curve; in most records, active means well fitted curve in the direction sought with a large enough effect; inconclusive means small, poorly fitted or top-dose-only effect, or another doubt; inactive means no such curve, though single readings can be large or run the other way. The list is a sample of the results.

Target: Galactokinase (Homo sapiens) (UniProt P51570)
Assay: qHTS Assay for Inhibitors of Human Galactokinase (GALK): NCGC Sytravon Library Screen
Conditions: recombinant GALK, Kinase-Glo ATP luminescence, 1 h; series mostly up to 57.5 µM
Excerpt: Inherited deficiency of galactose-1-phosphate uridyltransferase (GALT) can result in a potentially lethal disorder called Classic Galactosemia (OMIM 230400). Several lines of evidence indicate that an elevated level of galactose-1-phosphate (gal-1-p), the product of galactokinase (GALK), is a major, if not sole, pathogenic mechanism in patients with classic galactosemia. Therefore, finding inhibitors of GALK is a potential novel therapy for this inherent metabolic disease and is the long term goal of this project. This screen is run against the NCGC Sytravon compound library collection. GALK (provided by Kent Lai) was assayed using ATP and D-(+)-Galactose (Sigma-Aldrich cat# G0750) as substrates. Promega Kinase-Glo Plus technology was used to detect kinase activity. Reactions with and without GALK were used as negative and positive controls together with Protein Tyrosine Phosphatase CD45 inhibitor (EMD Bioscience cat# 540215) which is shown to inhibit GALK activity. Decrease in activity corresponds to inhibition of the enzyme is the desired outcome for this assay. NIH Molecular Libraries Probe Production Network [MLPCN] NIH Chemical Genomics Center [NCGC] Grant: R03 MH085689-01 PI Name: Kent Lai Ph.D., University of Utah
NCGC Assay Protocol Summary: Three uL/well of ATP-buffer solution (35 uM ATP, 20mM HEPES pH8.0, 5 mM MgCl2, 60 mM NaCl, 1 mM DTT, 0.01% BSA final concentration) was dispensed into 1536-well, assay plates (Greiner, solid white medium-binding plates) with Aurora Discovery BioRAPTR Flying Reagent Dispenser (FRD; Beckton-Dickenson). Compound solution (23 nL) was transferred to the assay plate using the Kalypsys 1536-pin tool. One uL/well GALK-galactose solution (5 nM GALK, 100 uM galactose, 20 mM HEPES pH8.0, 5 mM MgCl2, 60 mM NaCl, 1 mM DTT, 0.01% BSA final concentration) was then added using the FRD yielding a total kinase reaction volume of 4 uL/ well. After 1 hour of room temperature incubation, 4 uL Kinase-Glo Plus reagent was added for a final assay volume of 8 uL/ well. Luminescence was detected with the ViewLux plate reader (Perkin Elmer, Waltham, MA) after 10 min incubation using a 1 sec exposure time and 2x binning.

Galactokinase (Homo sapiens), sequence (P51570 whole entry, looked up): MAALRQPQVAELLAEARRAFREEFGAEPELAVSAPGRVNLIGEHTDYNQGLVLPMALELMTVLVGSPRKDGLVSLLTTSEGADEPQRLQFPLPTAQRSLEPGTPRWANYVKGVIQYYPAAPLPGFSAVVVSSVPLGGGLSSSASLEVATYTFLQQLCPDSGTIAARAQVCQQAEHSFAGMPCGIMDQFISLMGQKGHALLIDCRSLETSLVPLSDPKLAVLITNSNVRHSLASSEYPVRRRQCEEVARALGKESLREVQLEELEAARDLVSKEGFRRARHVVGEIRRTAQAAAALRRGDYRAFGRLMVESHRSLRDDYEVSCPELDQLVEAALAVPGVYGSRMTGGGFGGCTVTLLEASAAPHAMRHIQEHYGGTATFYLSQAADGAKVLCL

outcome, inactive:
COC(=O)c1cnc(N2CCN(c3ccccc3OC)CC2)c2ccccc12, CN1c2ccc(Cl)cc2-c2nc(SCC(=O)Nc3cc(F)ccc3F)ncc2S1(=O)=O, COc1ccc(Nc2cc(C(=O)NCCCN(C)c3ccccc3)c3ccccc3n2)c(OC)c1, COc1cccc(CNC(=O)C(=O)NCC(c2cccs2)S(=O)(=O)c2ccccc2)c1 (stereo not drawn), Cc1cccc(-n2ncc(C(=O)N3CCN(c4ccc(Cl)cc4)CC3)c2C2CCN(C(=O)OC(C)(C)C)CC2)c1, COc1ccc(NC(=O)CCNS(=O)(=O)c2ccc3c(c2)CCCC(=O)N3)cc1Cl, Cc1cccc(N(C)C(=O)c2cc(S(=O)(=O)N3CCCCC3)c[nH]2)c1, CCOC(=O)c1c(SCC(=O)Nc2cccc(C)c2C)nc(=O)[nH]c1C, CCc1ccc(NC(=O)C2CCCN2S(=O)(=O)c2ccc3nc(-c4ccccc4)[nH]c3c2)cc1 (stereo not drawn), COC(=O)c1scc(-c2ccccc2)c1S(=O)(=O)Nc1ccccc1, CC1CCN(S(=O)(=O)c2ccc3c(c2)N(CC(=O)NCc2ccccc2Cl)C(=O)CO3)CC1, COc1ccc(N2CCN(C3=NS(=O)(=O)C(c4cccc(Br)c4)=C3C)CC2)cc1, CCOc1ccc(CNC(=O)CCc2c(C)nn(-c3ccc(N4CCCCC4)nn3)c2C)cc1, COc1ccc(OC)c(-c2nc(C(N)=O)c3c(n2)n(-c2ccc4c(c2)OCO4)c(=O)n3C)c1, O=C(NCc1ccc(F)cc1)c1ccc2nc(N3CCCCC3)sc2c1, COc1cc(OC)c(C2C=C(C(=O)O)Nc3ncnn32)cc1OC (stereo not drawn), CCOc1cc(/C=C(\C#N)C(=O)Nc2ccccc2C)ccc1OCc1cc(=O)n2nc(CC)sc2n1, O=C(Nc1ccc2nc(SCCOc3ccccc3Cl)sc2c1)c1ccco1, Cc1ccc(-c2nnc(SCC(=O)NCc3ccccc3)nc2-c2ccc(C)cc2)cc1, COc1cc(NC(=O)Cn2c(=O)n(Cc3ccco3)c(=O)c3oc4ccccc4c32)cc(OC)c1, Cc1ccccc1CN1CCC(CNC(=O)c2cc3ccc4cccnc4c3[nH]2)CC1, Cc1cc(C)c2oc(C(=O)Nc3ccc(S(=O)(=O)N(C)c4ccccc4)cc3)cc(=O)c2c1, Cc1ccc(-c2nc(CS(=O)(=O)CC(=O)NCc3ccccc3Cl)c(C)o2)cc1, CC(=O)c1ccc(NC(c2ccc(F)cc2)c2nnc(-c3ccccc3)o2)cc1 (stereo not drawn), CCOc1ccc(CNC(=O)CCC(=O)N2CCSc3ccccc32)cc1, COCCNC(=O)c1ccc2c(c1)N(Cc1cccc(Cl)c1)C(=O)c1ccccc1S2(=O)=O, COc1cc(NS(=O)(=O)c2ccc3c(c2)OCC(C(=O)N2CCCC2)O3)cc(OC)c1 (stereo not drawn), CCN(CC)C(=O)CSc1nc2cc3c(cc2c(=O)n1CCCC(=O)NCc1ccc2c(c1)OCO2)OCO3, Cc1oc2c(c1C(=O)Nc1ccc(F)c(F)c1)C1=NCCN1C=N2, O=C(NCC(c1cccnc1)N1CCc2ccccc21)c1cccc(C(F)(F)F)c1 (stereo not drawn), O=C(CN1c2ccccc2S(=O)(=O)c2ccccc21)Nc1cccc(C(F)(F)F)c1, COc1ccc(NC(=O)CSC2=Nc3ccccc3C3=NC(CC(=O)NCc4ccccc4OC)C(=O)N23)cc1Cl (stereo not drawn), CCN(CC)CCNC(=O)c1cc2c(=O)oc3ccc(C)cc3c2s1, CCOC(=O)c1cc(-c2ccccc2)n(CCC(=O)Nc2ccccc2CC)c1C, COC(=O)c1sc2ncccc2c1-n1c(C)ccc1C, Cc1ccc2nc(/C(C#N)=C/c3ccccc3F)[nH]c2c1, COCCCNC(=O)C1CCC(CNS(=O)(=O)c2ccc(OC)cc2)CC1 (stereo not drawn), CCOC(=O)c1c(C)oc2nc(C)nc(N3CCN(c4ccc(OC)cc4)CC3)c12, NS(=O)(=O)c1ccc(CCNC(=O)CCCCCn2c(=O)[nH]c3ccccc3c2=O)cc1, COc1ccc(S(=O)(=O)Nc2cc3c(C(=O)OC(C)C)c(C)oc3c3ccccc23)cc1, COc1ccc(C(=O)CSc2c(C(C)C)cnc3c2c(=O)n(C)c(=O)n3C)cc1, NS(=O)(=O)c1ccc2nc(NC(=O)COc3ccccc3)sc2c1, Cc1ccccc1C(=O)N(Cc1ccc(N(C)C)cc1)CC1CCCO1 (stereo not drawn)
